# Screens from PubChem.
# This is a sample that favours compounds with a hit; in the whole collection about 19% have one here.
# IL1B secr inh – blocks inflammasome-driven IL-1 beta release; activity change, % at 57.5 µM; THP-1 LPS/ATP IL-1B secretion, AlphaLISA, 16 h; stronger effect = lower value; 360,000 compounds, 4.7% hits; in the data active means activity change below about -50%; inconclusive means mostly about -30% to -49%
#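 Secreted IL-1B measured by AlphaLISA bead assay after 16 h compound exposure of THP-1 cells; compounds (final up to 57.5 uM) added 1 h before LPS (250 ng/mL) and ATP (1.25 mM) stimulation; lower signal means less secretion.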
# HT1080-NT tox – kills 2HG-producing HT-1080-NT fibrosarcoma cells. AID 686970. 360,000 compounds, 1.6% hits. Potency, µM (doses to about 46.1 µM), for the others: at the highest dose activity, negative = less viability, actives largely listed as cytotoxic. HT-1080-NT fibrosarcoma viability, CellTiter-Glo ATP luminescence, 48 h;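 further: NT is the 2HG producing partner of a matched IDH1 knockdown line; potency means the concentration at half of the fitted maximal effect; 0% = DMSO-treated cells and -100% = media-only wells without cells; nearly all actives have a fitted effect of over 55% in size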
#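 Fibrosarcoma NT cells, 750 per well in 5% FBS RPMI, were exposed to compound for 48 hours. Viability: CellTiter-Glo luminescence.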
# TDP1 cell CPT – DT40-hTDP1 cell growth loss with CPT; Potency, µM (titrated, usually from 46.2 µM), without a hit: at the highest dose activity change, negative = growth inhibition, most hits filed as inhibitors; chicken DT40 Tdp1-/-;hTDP1 cells + 20 nM CPT, ATP luminescence, 48 h; 420,000 compounds, 12% hits; further: potency means the concentration at half of the fitted maximal effect; nearly all actives have a fitted effect of over 55% in size
#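 Chicken DT40 Tdp1-/- cells stably complemented with human TDP1 were seeded at 400 cells/well in medium containing 20 nM camptothecin, exposed to pin-transferred compounds, and grown at 37 °C for at least 48 hr. Viability was read as ATP luminescence.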
# HT1080 IDH1KD tx – HT-1080 IDH1 knockdown cell toxicity (counter line) | 360,000 compounds, 2% hits | AID 686971 | HT-1080 IDH1 knockdown viability, ATP luminescence, 48 h | Potency, µM (titrated, usually from 46.1 µM), without a hit: at the highest dose activity, negative = toxicity, actives largely listed as cytotoxic;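 further: potency means the concentration at half of the fitted maximal effect; 0% = DMSO wells and -100% = cell-free medium wells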
#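 Knockdown cells (IDH1KD HT-1080) received compounds 2 h after plating at 750 cells/well and were kept 48 h at 37 °C in 5% FBS RPMI. A CellTiter-Glo luminescence read gave % activity for curve fitting.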
# DT40 TDP1 no CPT – qHTS for Inhibitors of human tyrosyl-DNA phosphodiesterase 1 (TDP1): qHTS in cells in absence of CPT; DT40 Tdp1-/- hTDP1 cells, no CPT, ATP luminescence, 48 h; Potency, µM (highest dose often 46.2 µM), inactives show at the highest dose activity change, negative = growth inhibition, actives largely listed as inhibitors; 420,000 compounds, 15% hits; further: potency means the concentration at half of the fitted maximal effect; nearly all actives have a fitted effect of over 55% in size
#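 Growth kinetics read by CellTiter-Glo luminescence after ≥48 hr at 37 °C. Cells: DT40 Tdp1-/- stably carrying human TDP1, 400 per well, compound exposure in the absence of CPT (DMSO vehicle).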
# * = called active by the depositor; i = inactive; ? = inconclusive; nt = no result given; [ ] = another dose, or the depositor's remark. Unless noted, the call rests on the fitted dose curve; in most records, active means well fitted curve in the direction sought with a large enough effect; inconclusive means small, poorly fitted or top-dose-only effect, or another doubt; inactive means no such curve, though single readings can be large; an effect the other way counts as inactive or inconclusive. Unless noted, on the % scale 0 is the no-effect control and ±100 the full control effect.
SMILES,IL1B secr inh,HT1080-NT tox,TDP1 cell CPT,HT1080 IDH1KD tx,DT40 TDP1 no CPT
COCCNc1nc(N)c([N+](=O)[O-])c(NC2CCCCC2)n1,94,1%,?,-22%,4%
O=[N+]([O-])c1ccc2c(c1)/C(=N\O)c1ccccc1-2,-8,-9%,?,-9%,?
O=c1c2ccccc2nc2c3ccccc3c(NCCO)nn12,0,29%,13µM*,13%,?
CCCCn1c(N)c(N(C)C(=O)C2CC(=O)N(Cc3ccco3)C2)c(=O)[nH]c1=O (centres undefined),9,-4%,-8%,0%,-6%
O=C(Nc1nc(-c2ccccc2)cs1)C1CCCO1 (centres undefined),2,-4%,-5%,4%,-12%
C=CCOc1ccc(/C=C/C(=O)OCC(=O)NCCCc2ccccc2)cc1,0,17%,-18%,8%,-15%
CC(NS(=O)(=O)c1ccc(OCC(=O)NCc2cccnc2)cc1)c1ccccc1 (centres undefined),-4,15%,-4%,16%,-14%
O=c1c2ccccc2ncn1Cc1cccc2ccccc12,-54*,-2%,?,1%,-13%
CCOC(=O)c1sc(=S)n(-c2ccc(OC)cc2)c1C,nt,3%,6%,-5%,-20%
Cc1ccc(-c2cc(C(=O)NCCc3ccccc3)c3ccccc3n2)cc1C,nt,nt,21µM*,nt,?
COc1cc(/C=C/C(=O)Nc2nnc(C(C)(C)C)s2)cc(OC)c1OC,-9,-3%,?,4%,?
COc1ccc(-c2sc3ccc(OC)cc3c2-c2ccc(O)cc2)cc1,-63*,?,?,?,?
COc1ccc(C(=O)OCCc2sc[n+](CC(=O)c3ccccc3)c2C)cc1,-55*,-21%,?,-18%,?
CCCCN=CC1=C(O)CC(c2ccccc2)CC1=O (centres undefined),2,-13%,-26%,-15%,?
COc1ccccc1C1NC(=O)c2ccccc2O1 (centres undefined),-27,4%,-11%,-4%,-17%
COc1ccc(Nc2nc(NCc3cccs3)nc3ccsc23)cc1OC,-87*,?,26µM*,?,18µM*
CCNC(=O)COC(=O)c1cc(S(=O)(=O)N2CCCc3ccccc32)ccc1Cl,-94*,6%,-16%,10%,-6%
Cc1cccc(/C=N/NC(=O)c2ccc(NC(=O)c3ccc(Cl)cc3)cc2)n1,48,18µM*,?,18µM*,?
CCN(CC(=O)Nc1ccc(NC(C)=O)cc1)C(=O)Cc1cccc2ccccc12,-7,-8%,-10%,-4%,2%
COc1ccc(Nc2ccccc2N)cc1,-50*,-13%,?,?,21µM*
CN(CC(=O)Nc1ccccc1Br)C(=O)CNC(=O)c1cccs1,-8,0%,-7%,8%,-1%
Cc1ccnc(NS(=O)(=O)c2ccc(NC(=O)Cc3ccc(Br)cc3)cc2)n1,0,3%,1%,12%,9%
COc1cc2c(cc1[N+](=O)[O-])-c1ccc([N+](=O)[O-])cc1C2=NO,?,-14%,26µM*,-17%,15µM*
OC1CCCN(CC(O)COC(c2ccc(F)cc2)c2ccc(F)cc2)C1 (centres undefined),?,?,-30%,-18%,-24%
COC(=O)C1=C(C(=O)OC)[C@@H]2N(C)c3ccc(OC)cc3[C@@]23C[C@@H](C(=O)OC)N(C(=O)c2cc(C)oc2C)C3=N1,19,-11%,23µM*,-13%,?
SMILES,IL1B secr inh,HT1080-NT tox,TDP1 cell CPT,HT1080 IDH1KD tx,DT40 TDP1 no CPT
COc1ccc(OC)c(Nc2nc(NCCCN(C)C)nc(N)c2[N+](=O)[O-])c1,-99*,-14%,4.6µM*,16µM*,4.6µM*
CC(C)CNC(=O)c1cc([N+](=O)[O-])ccc1N1CCOCC1,0,0%,0%,-10%,-15%
O=C(COc1ccc(Cl)cc1)N/N=C/c1cccc2cccnc12,i,-20%,?,?,18µM*
Cc1c(C(=O)NCC2CCCN(C)C2)cnn1-c1ncc2c(n1)-c1ccccc1CCC2 (centres undefined),nt,nt,-5%[9.04 µM],nt,-12%
Cc1ccc(O)c(-n2nc3ccccc3n2)c1,0,3%,2%,-1%,-11%
CSc1ccccc1C(=O)C1CCCN(Cc2cnn(-c3ccccc3)c2)C1 (centres undefined),-4,-27%,-27%,?,?
O=C1CC(c2ccccc2)Cc2[nH]c(=O)c(C(=O)Nc3ccc(OC(F)(F)F)cc3)cc21 (centres undefined),nt,nt,13%,nt,-9%
COc1cc(CNCCO)cc(Br)c1OCc1ccccc1,-1,-6%,-11%,-9%,-24%
Cc1ccc(S(=O)(=O)NCCS(=O)(=O)N2CCN(c3ccc(F)cc3)CC2)cc1,3,1%,?,1%,12µM*
O=C(Nc1nnc(-c2ccc(Cl)cc2)o1)c1nc2ccccc2s1,21,-2%,?,-16%,21µM*
O=C(O)c1cn(-c2ccc(F)cc2)c2cc(N3CCNCC3)c(F)cc2c1=O,-13,-9%,?,-2%,16µM*
CCCS(=O)(=O)c1nc(S(=O)(=O)c2ccc(C)cc2)c(N(CC)CC)s1,nt,nt,-19%,nt,?
O=C(NCc1cc(C(F)(F)F)ccc1Cl)c1cccc2c1C(=O)c1ccc(N3CCOCC3)cc1S2(=O)=O,9,0%,18µM*,0%,21µM*
CN(Cc1ccccc1)C(=O)CSc1c2c(nc3ccc(Cl)cc13)CCCC2,nt,nt,?,nt,16µM*
COc1ccccc1Cc1c(-c2ccc(C)cc2)nc2ccc(Br)cn12,-24,-18%,21µM*,-7%,23µM*
CCc1ccc(NS(=O)(=O)c2ccc(C(=O)N(C)C)s2)cc1,nt,nt,18µM*,nt,15µM*
COc1ccc(/C=C2\SC(=O)N(CCNC(=O)Cn3cnnn3)C2=O)cc1,-28,8%,-25%,-5%,-13%
